Consider 40 molecules from PubChem BioAssay (NCATS).

Results filed as inconclusive are left out. Active and inactive are the calls of the source. Calls follow the shape of the dose curve; as a rule, active = well fitted cell-killing curve with a large enough effect; inconclusive = small, poorly fitted or top-dose-only effect; inactive = flat fitted curve, though single readings scatter.

In general, viability refers to a read-out of living cells in per cent, often relative to untreated cells.
Potency is read from the fitted curve at half-maximal effect.

The assay is described as follows: Quantitative highthroughput screen to assess conditional lethalithy of NOMO1 cells grown in RPMI1640 with dialyzed fetal bovine serum (RPMI+ds) (AID 1963877). Also: nearly all actives have a fitted effect of over 30% in size. The note with it: NOMO1 in RPMI+dialyzed FBS viability, ATP luminescence, 48 h; series mostly up to 45.8 µM; viability: at the top concentration. An excerpt: Assay Provider: Jason Cantor Ph.D.
Department of Biochemistry
University of Wisconsin-Madison, Madison, WI, USA
Chemical screening studies have identified drug sensitivities across hundreds of cancer cell lines but most putative therapeutics fail to translate. Discovery and development of drug candidates in models that more accurately reflect nutrient levels in human blood is a major challenge. Here we performed high-throughput screens in conventional versus Human Plasma-Like Medium (HPLM) to identify compounds that were "missed" when screening using the artificial culture condition. Sets of conditional anticancer compounds spanned phases of clinical development and included non-oncology drugs were assessed. […] We also traced conditional phenotypes for several chemotherapeutics to availability of HPLM-specific metabolites and confirmed others for compounds whose reported targets are encoded by nonessential genes. Our findings establish generalizable strategies for exploiting conditional lethality in HPLM to reveal therapeutic candidates and mechanisms of action in cancer cells.
Described herein are the results of each viability screens against three cell lines: NOMO1 (an acute myeloid leukemia cell line); P12-Ichikawa (a T-cell acute lymphoblastic leukemia); and SEM (a B-cell ALL). Each assay was screened using 3 different cell culture media: homemade human plasma-Like medium with 10% dialyzed fetal bovine serum (HPLM+ds); RPMI1640 with 10% untreated FBS and 5mM glucose (RPMI+s); and RPMI1640 with 10% dialyzed fetal bovine serum and 5 mM glucose (RPMI+ds).
PROTOCOL TABLE (as described by Inglese J, Shamu CE and Guy RK. 2007)
SEQUENCE No. (e.g., 1, 2, 3, etc.); […] (e.g., Cells, Incubation, Reagent, etc.); VALUE and DESCRIPTION.
1; Cells; 5 uL; white, solid bottom 1536-well Greiner assay plate.
2; Compounds; 23 nL; Kalypsis pin tool (Wako USA) equipped with a 1536-well pin head to transfer to the assay plates.
3; Incubation; 48 hours; 37C incubation.
4; Reagent; 3 uL; CellTiter Glo (Promega).
5; Incubation; 5 min, room temperature
6; Detection; Luminescence, Viewlux PerkinElmer.
NOTES (numbers refer to Sequence numbers above)
1. Briefly, 5 ul of cell reagent was dispensed using a Multidrop Combi Dispenser. The NOMO1 and SEM cells were plated at 500 cells/well and the P12-Ichikawa line at 1000 cells/well.
2. After seeding the cells, 23 nL of MIPE 4.1 library compounds (in DMSO) were added to each plate using a Kalypsys 1536 Pintool dispenser. Bortezomib at final concentration of […] and DMSO were added to each plate as positive and negative controls respectively. For each screen, MIPE 4.1 compounds were added over an eleven-point concentration range […] in 3-fold dilutions.
3. Each plate was covered with a stainless steel gasketed lid to prevent evaporation and incubated for 48 hour at 37C, 95% relative humidity, and 5% CO2.
4-5. Three microliter CellTilter-GloTM luminescent substrate mix (Promega) reagent was added to the assay plate and incubated at room temperature for 5 min.
6. The luminescence signal was measured using a ViewLux (PerkinElmer) multiplate reader with a 2 second exposure time per plate. Data for each compound were normalized as percent viability such that measurements for DMSO and the empty well controls in each plate were defined as 100% and 0%, respectively.
As for `Nc1nc2ccc(OC(F)(F)F)cc2s1`, the “viability” value is 90.7% (inactive).

On to `COc1cccc2nc(-c3cccs3)nc(NN3C(=O)C=C(C)C3=O)c12`, for which the Potency is 1.32 µM (active).

Regarding `CN1[C@H]2CC[C@H]1CC(OC(=O)c1c[nH]c3ccccc13)C2` (stereo not given in full), the “viability” value was 91.4% (inactive).

Turning to `Oc1ccc(-c2nc(-c3ccc(F)cc3)c(-c3ccncc3)[nH]2)cc1`, the Potency is 13.2 µM (active).

For the molecule `Cc1n[nH]c(C)c1Cc1sc2c(c1C(=O)N1C[C@H](O)CO1)c(=O)n(C)c(=O)n2CC(C)C`, the “viability” value is 100% (inactive).

Turning to `Cc1cn[nH]c1`, the “viability” value was 93.3% (inactive).

Turning to `CC(=O)O[C@H]1C[C@@H]2CC[C@H]3[C@H]4C[C@H]([N+]5(C)CCCCC5)[C@@H](OC(C)=O)[C@@]4(C)CC[C@@H]3[C@@]2(C)C[C@H]1[N+]1(C)CCCCC1`, the “viability” value was 98% (inactive).

As to `CN1CCN(Cc2ccc(NC(=O)Nc3ccc(Oc4cc(NC(=O)C5CC5)ncn4)cc3)cc2C(F)(F)F)CC1`, the Potency was 0.418 µM (active).

Take `O=C1c2ccccc2-c2n[nH]c3cccc1c23`: the Potency was 23.5 µM (active).

Regarding `COc1cc(C(C)C)c2c(c1)S(=O)(=O)N(COc1cc(=O)n3cccc(OCCN4CCCCC4)c3n1)C2=O`, the “viability” value is 85.2% (inactive).

As to `Nc1ncnc2c1ncn2[C@@H]1O[C@H](CO)C[C@@H]1O`, the “viability” value is 104% (inactive).

Regarding `CC1(O)CC(c2nc(-c3ccc4ccc(-c5ccccc5)nc4c3)c3c(N)nccn23)C1` (stereo not given), the Potency was 3.72 µM (active).

Take `COc1cc(OC)c(NC(=O)Nc2cc(C)on2)cc1Cl`: the “viability” value is 96.1% (inactive).

On to `COc1cc(O)c2c(c1)C1OC1C[C@H](O)[C@H](O)C(=O)C=CC[C@H](C)OC2=O` (stereo not given in full), for which the Potency was 13.2 µM (active).

Turning to `COc1ccc(CC2SC(=O)NC2=O)cc1C(=O)NCc1ccc(C(F)(F)F)cc1` (stereo not given), the “viability” value is 105% (inactive).

Take `CC(C)(C)c1cc(C(=O)O)c(NC(=O)Nc2ccc3[nH]ncc3c2)s1`: the “viability” value is 98.8% (inactive).

Take `CCCCCCCCc1ccc(CCC(N)(CO)CO)cc1`: the Potency is 23.5 µM (active).

For `OC[C@H]1O[C@@H](Oc2cc(O)cc(C=Cc3ccc(O)cc3)c2)[C@H](O)[C@@H](O)[C@H]1O`, the Potency was 2.35 µM (active).

In the case of `CC(C)C[C@@H](C(=O)N[C@H](C(=O)OC1CCCC1)c1ccccc1)[C@H](O)C(=O)NO`, the Potency was 23.5 µM (active).

As for `O=C(NCCCNc1nc(Nc2cccc(NC(=O)N3CCCC3)c2)ncc1I)c1cccs1`, the “viability” value was 99.4% (inactive).

For `COC1CCC(N(C(=O)C2CCC(C)CC2)c2cc(C3=CCCCC3)sc2C(=O)O)CC1` (stereo not given), the “viability” value was 84.4% (inactive).

With `CCC[C@@H]1C[C@@H](C(=O)N[C@@H]([C@H]2O[C@H](SC)[C@H](O)[C@@H](O)[C@H]2O)[C@@H](C)O)N(C)C1`, the “viability” value was 97.2% (inactive).

In the case of `O=C1NC(=O)C(=Cc2ccc3nccc(-c4ccncc4)c3c2)S1`, the Potency was 1.32 µM (active).

As for `C[C@@H]1C[C@H]2[C@@H]3CCC4=CC(=O)C=C[C@]4(C)[C@@]3(F)[C@@H](O)C[C@]2(C)[C@@]1(O)C(=O)CO`, the “viability” value is 82.4% (inactive).

With `Nc1nc(OCc2ccccc2)c2[nH]cnc2n1`, the “viability” value is 104% (inactive).

As for `COc1cc(OC)c(C(=O)CCCN2CCCC2)c(OC)c1`, the “viability” value was 95.5% (inactive).

Consider `OCc1ccc(-c2ccc(-c3ccc(CO)s3)o2)s1`, for which the “viability” value is 99.1% (inactive).

On to `NNC(=O)c1ccncc1`, for which the “viability” value was 101% (inactive).

As to `CC1COc2c(N3CCN(C)CC3)c(F)cc3c(=O)c(C(=O)O)cn1c23` (stereo not given), the “viability” value was 99.6% (inactive).

For the molecule `CC1(C)CCC(C)(C)c2cc(NC(=O)c3ccc(C(=O)O)cc3)ccc21`, the “viability” value was 68.1% (inactive).

On to `CN1C(=O)c2sccc2N(C)c2nc(Nc3ccc(S(N)(=O)=O)cc3)ncc21`, for which the Potency was 13.2 µM (active).

`CN(C)c1ccc2nc3ccc(=[N+](C)C)cc-3sc2c1`: the Potency was 6.62 µM (active).

Turning to `CCOC(=O)[C@H](CCc1ccccc1)N[C@H]1CS[C@H](c2cccs2)CN(CC(=O)O)C1=O`, the Potency was 13.2 µM (active).

Turning to `NCc1ccc(OCCCc2sc(-c3ccc4c(c3)/C(=N/Nc3nc5ccccc5s3)CCC4)nc2C(=O)O)cc1`, the Potency was 0.0166 µM (active).

In the case of `O=P(O)(O)C(O)(Cn1ccnc1)P(=O)(O)O`, the “viability” value is 86.2% [at 23.2 µM] (inactive).

With `COc1ccc(-c2nc3ccc(C4=NNC(=O)CC4C)cc3[nH]2)cc1` (stereo not given), the “viability” value is 105% (inactive).

Consider `Cc1ccc(C(=O)Nc2cccc(C(F)(F)F)c2)cc1-c1ccc2nc(NCCN3CCOCC3)ncc2c1`, for which the Potency is 4.69 µM (active).

Take `CC(NCCc1ccc(O)cc1)C(O)c1ccc(O)cc1` (stereo not given): the “viability” value was 81.2% (inactive).

With `CCCCNc1cc(C(=O)O)cc(S(N)(=O)=O)c1Oc1ccccc1`, the “viability” value is 107% (inactive).

For the molecule `C[C@@]12C(=O)OC(=O)[C@@]1(C)C1CCC2O1`, the Potency was 7.43 µM (active).
